Data as given in PubChem BioAssay (EPA / NIEHS).
“And” between values parts separate entries of the source, which are not always exact repeats. Equal values may be shown once. Records with an inconclusive call do not appear. The source made the active and inactive calls. Rule for the calls: active = hit-call score of the fitted dose curve at least 0.9, where 1 is the maximum; inconclusive = response in the unintended direction; inactive = score below 0.9.

Each compound was assayed against human Adenosine A1 Receptor (AdoRA1), ADORA1 (gene 134) (UniProt P30542) (assay: NVS_GPCR_hAdoRA1: NovaScreen (NVS) G Protein-Coupled Receptor Assay for human Adenosine A1 Receptor (AdoRA1) (AID 2283254)).
human Adenosine A1 Receptor (AdoRA1), ADORA1 (gene 134), sequence (P30542 whole entry, looked up): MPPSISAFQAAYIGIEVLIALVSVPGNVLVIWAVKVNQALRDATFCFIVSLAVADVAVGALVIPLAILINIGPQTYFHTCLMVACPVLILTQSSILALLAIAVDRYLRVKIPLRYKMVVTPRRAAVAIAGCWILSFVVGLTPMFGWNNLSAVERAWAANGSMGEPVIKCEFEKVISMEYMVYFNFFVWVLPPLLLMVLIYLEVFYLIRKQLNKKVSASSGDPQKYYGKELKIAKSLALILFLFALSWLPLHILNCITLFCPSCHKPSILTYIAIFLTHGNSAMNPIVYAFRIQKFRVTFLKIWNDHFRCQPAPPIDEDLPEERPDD
In short: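 Radioligand competition binding on human cortical membranes, 1 h after compound addition; bound radioactivity read by filtration and scintillation counting. Loss of signal versus DMSO baseline scored as displacement; primary screen duplicate at 25 uM, actives retested in concentration series.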

SMILES | AC50 | outcome
CCOC(=O)O[C@H](C)OC(=O)c1ccc2c(c1)cc(C(=O)NC1CCN(C(C)C)CC1)n2Cc1cc(-c2ccc(Cl)s2)on1 | 15.9 µM (active) | 
COc1cccc([C@H](O)C2CCN(CCc3ccc(F)cc3)CC2)c1OC |  | inactive
CCCCCCCCOC(=O)c1cc(O)c(O)c(O)c1 | 12.4 µM (active) | 
CC/C(=C(/CC)c1ccc(O)cc1)c1ccc(O)cc1 | 4.81 µM (active) | 
O=c1c(-c2ccc(O)cc2)coc2cc(O)cc(O)c12 |  | inactive
CCCCCCCCCC(=O)O |  | inactive
O=C(O)Cc1cc(I)c(Oc2ccc(O)c(I)c2)c(I)c1 |  | inactive

The compounds below were run against human Adenosine A2a Receptor (AdoRA2a), ADORA2A (gene 135) (UniProt P29274) (assay: NVS_GPCR_hAdoRA2a: NovaScreen (NVS) G Protein-Coupled Receptor Assay for human Adenosine A2a Receptor (AdoRA2a) (AID 2283256)).
human Adenosine A2a Receptor (AdoRA2a), ADORA2A (gene 135), sequence (P29274 whole entry, looked up): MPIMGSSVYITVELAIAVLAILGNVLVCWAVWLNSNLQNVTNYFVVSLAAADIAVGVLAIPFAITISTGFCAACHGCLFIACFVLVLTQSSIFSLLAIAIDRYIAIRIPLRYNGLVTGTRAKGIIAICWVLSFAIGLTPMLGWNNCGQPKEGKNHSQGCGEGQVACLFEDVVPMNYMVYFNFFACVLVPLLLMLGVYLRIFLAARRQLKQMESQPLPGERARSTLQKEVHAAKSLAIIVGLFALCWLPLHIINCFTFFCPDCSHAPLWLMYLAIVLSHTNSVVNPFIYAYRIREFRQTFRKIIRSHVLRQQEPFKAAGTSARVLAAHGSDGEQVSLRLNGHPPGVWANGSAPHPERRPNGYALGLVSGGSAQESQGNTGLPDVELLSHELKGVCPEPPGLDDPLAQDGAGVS
In short: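 HEK293-derived receptor preparation, radioligand displacement, 1.5 h, filtration + scintillation read. Loss of bound signal scored vs DMSO. Single-point 25 uM in duplicate first, then concentration-response for actives.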

SMILES | AC50 | outcome
COc1cc(C(=O)NC2CCN(C)CC2)ccc1Nc1ncc2c(n1)N(C1CCCC1)CC(F)(F)C(=O)N2C | 13.8 µM (active) | 
Cc1occc1C(=O)Nc1ccc(C(=O)N2CCC(F)(F)/C(=C\C(=O)N3CCC(N4CCCCC4)CC3)c3ccccc32)cc1 | 2.33 µM (active) | 
Cc1cc(F)ccc1-c1cc(N2CC[C@@H](O)[C@H]2CO)ncc1N(C)C(=O)C(C)(C)c1cc(C(F)(F)F)cc(C(F)(F)F)c1 | 20.4 µM (active) | 
CCOC(=O)O[C@H](C)OC(=O)c1ccc2c(c1)cc(C(=O)NC1CCN(C(C)C)CC1)n2Cc1cc(-c2ccc(Cl)s2)on1 | 10.2 µM (active) | 
CCCCCCCCOC(=O)c1cc(O)c(O)c(O)c1 | 8.09 µM (active) | 
CC(C)(O)c1ccc(CNC(=O)c2cccnc2Oc2ccc3nonc3c2)cc1 |  | inactive
O=c1c(-c2ccc(O)cc2)coc2cc(O)cc(O)c12 | 6.03 µM (active) | 
CCCCCCCCCC(=O)O |  | inactive

What follows are compounds tested against human Adrenergic, Alpha 2A Receptor (Adra2A), ADRA2A (gene 150) (UniProt P08913) (assay: NVS_GPCR_hAdra2A: NovaScreen (NVS) G Protein-Coupled Receptor Assay for human Adrenergic, Alpha 2A Receptor (Adra2A) (AID 2283257)).
human Adrenergic, Alpha 2A Receptor (Adra2A), ADRA2A (gene 150), sequence (P08913 whole entry, looked up): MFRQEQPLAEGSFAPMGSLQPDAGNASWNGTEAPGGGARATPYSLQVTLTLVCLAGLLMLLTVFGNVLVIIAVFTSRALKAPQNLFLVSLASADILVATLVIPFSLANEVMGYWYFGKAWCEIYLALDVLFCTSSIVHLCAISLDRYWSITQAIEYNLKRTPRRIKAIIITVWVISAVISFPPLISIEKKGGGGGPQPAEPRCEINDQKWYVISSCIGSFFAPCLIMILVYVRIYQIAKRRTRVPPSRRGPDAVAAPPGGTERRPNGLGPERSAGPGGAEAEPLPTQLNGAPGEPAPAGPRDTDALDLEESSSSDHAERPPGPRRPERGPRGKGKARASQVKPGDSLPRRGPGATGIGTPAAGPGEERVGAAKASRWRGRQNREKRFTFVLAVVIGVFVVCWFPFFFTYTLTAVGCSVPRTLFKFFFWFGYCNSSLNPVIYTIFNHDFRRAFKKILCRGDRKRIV
In short: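 Displacement of a specific radioligand from HT29 membrane protein was counted by filter scintillation after 1 h. Compounds were screened in duplicate at 25 uM, and actives were retested in concentration series. Fitting was positive-direction against DMSO.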

SMILES | AC50 | outcome
COc1ccc2cc(S(=O)(=O)N[C@H](CC(=O)N[C@H](Cc3ccc(CN4[C@H](C)CCC[C@@H]4C)cc3)C(=O)N(C)C(C)C)c3ccc4c(c3)OCO4)ccc2c1 | 18.8 µM (active) | 
CN(C)c1ccc(C(=C2C=CC(=[N+](C)C)C=C2)c2ccc(N(C)C)cc2)cc1 | 2.59 µM (active) | 
COc1cc(C(=O)NC2CCN(C)CC2)ccc1Nc1ncc2c(n1)N(C1CCCC1)CC(F)(F)C(=O)N2C | 14 µM (active) | 
Cc1occc1C(=O)Nc1ccc(C(=O)N2CCC(F)(F)/C(=C\C(=O)N3CCC(N4CCCCC4)CC3)c3ccccc32)cc1 | 3.18 µM (active) | 
CCN(Cc1cccnc1)C(=O)c1cccc(Cl)c1[C@]1(C)C(=O)N(Cc2ccc(OC)cc2OC)c2ccc(Cl)cc21 |  | inactive
CN(C)C(=O)C1(N2CCCCC2)CCN(CC[C@@]2(c3ccc(Cl)c(Cl)c3)CN(C(=O)c3ccccc3)CCO2)CC1 | 35.6 µM (active) | 
NCc1cccc(C2CCN(C(=O)c3ccc(C#Cc4ccccc4F)o3)CC2)c1 | 25 µM (active) | 
O=C1c2ccccc2C(=O)N1CCc1noc(-c2ccc(CN3CCCCCC3)s2)n1 | 0.861 µM (active) | 
CCOC(=O)O[C@H](C)OC(=O)c1ccc2c(c1)cc(C(=O)NC1CCN(C(C)C)CC1)n2Cc1cc(-c2ccc(Cl)s2)on1 | 6.3 µM (active) | 
Clc1cc(Cl)c2c(c1)N=C1CCCCCN1C2 | 2.99 µM (active) | 

What follows are compounds tested against human Adrenergic, Beta 1 Receptor (Adrb1), ADRB1 (gene 153) (UniProt P08588) (assay: NVS_GPCR_hAdrb1: NovaScreen (NVS) G Protein-Coupled Receptor Assay for human Adrenergic, Beta 1 Receptor (Adrb1) (AID 2283258)).
human Adrenergic, Beta 1 Receptor (Adrb1), ADRB1 (gene 153), sequence (P08588 whole entry, looked up): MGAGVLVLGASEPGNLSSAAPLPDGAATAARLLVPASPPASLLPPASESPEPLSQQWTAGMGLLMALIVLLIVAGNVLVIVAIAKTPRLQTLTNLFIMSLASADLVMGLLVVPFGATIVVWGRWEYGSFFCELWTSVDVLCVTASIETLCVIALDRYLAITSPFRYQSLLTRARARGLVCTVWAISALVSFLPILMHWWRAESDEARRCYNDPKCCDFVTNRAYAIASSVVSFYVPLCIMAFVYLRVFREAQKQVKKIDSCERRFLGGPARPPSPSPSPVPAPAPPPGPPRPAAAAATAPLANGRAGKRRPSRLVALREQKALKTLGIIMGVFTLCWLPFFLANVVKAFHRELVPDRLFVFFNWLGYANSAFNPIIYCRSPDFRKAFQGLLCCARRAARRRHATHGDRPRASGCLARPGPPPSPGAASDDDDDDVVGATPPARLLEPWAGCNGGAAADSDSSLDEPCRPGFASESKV
In short: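 Membranes/protein extracted from human neuroepithelioma cells, radioligand competition binding read by filtration and scintillation 2 h post-dose. Single 25 uM duplicate screen, then concentration-response follow-up; DMSO as negative control.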

SMILES | AC50 | outcome
Cc1cc(F)ccc1-c1cc(N2CC[C@@H](O)[C@H]2CO)ncc1N(C)C(=O)C(C)(C)c1cc(C(F)(F)F)cc(C(F)(F)F)c1 | 20.4 µM (active) | 
CN(C)C(=O)C1(N2CCCCC2)CCN(CC[C@@]2(c3ccc(Cl)c(Cl)c3)CN(C(=O)c3ccccc3)CCO2)CC1 | 20.7 µM (active) | 
NCc1cccc(C2CCN(C(=O)c3ccc(C#Cc4ccccc4F)o3)CC2)c1 | 20.6 µM (active) | 
CCOC(=O)O[C@H](C)OC(=O)c1ccc2c(c1)cc(C(=O)NC1CCN(C(C)C)CC1)n2Cc1cc(-c2ccc(Cl)s2)on1 | 6.33 µM (active) | 
CC(C)(C)c1csc(-c2cc3cc(OCc4ccccc4CC(=O)O)ccc3o2)n1 |  | inactive
CCCCCCCCOC(=O)c1cc(O)c(O)c(O)c1 | 22.6 µM (active) | 
CCCCCCCCOc1ccc(C(=O)c2ccccc2)c(O)c1 |  | inactive
CC/C(=C(/CC)c1ccc(O)cc1)c1ccc(O)cc1 | 43.5 µM (active) | 

What follows are compounds tested against human Adrenergic, Alpha 2c Receptor (Adra2C), ADRA2C (gene 152) (UniProt P18825) (assay: NVS_GPCR_hAdra2C: NovaScreen (NVS) G Protein-Coupled Receptor Assay for human Adrenergic, Alpha 2c Receptor (Adra2C) (AID 2283259)).
human Adrenergic, Alpha 2c Receptor (Adra2C), ADRA2C (gene 152), sequence (P18825 whole entry, looked up): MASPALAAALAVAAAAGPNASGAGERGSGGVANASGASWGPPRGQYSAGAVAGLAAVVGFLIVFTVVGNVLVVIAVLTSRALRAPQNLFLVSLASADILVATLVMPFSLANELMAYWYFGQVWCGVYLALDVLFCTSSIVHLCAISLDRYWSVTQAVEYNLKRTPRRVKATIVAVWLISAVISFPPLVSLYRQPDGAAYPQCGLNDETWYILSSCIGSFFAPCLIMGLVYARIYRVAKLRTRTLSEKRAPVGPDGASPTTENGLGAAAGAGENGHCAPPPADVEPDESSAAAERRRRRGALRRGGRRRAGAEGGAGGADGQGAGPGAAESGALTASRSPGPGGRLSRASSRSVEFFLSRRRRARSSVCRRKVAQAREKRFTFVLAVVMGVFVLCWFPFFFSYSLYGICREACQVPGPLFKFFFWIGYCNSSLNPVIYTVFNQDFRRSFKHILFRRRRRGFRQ
In short: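 Screened first in duplicate at 25 uM, with actives then run as concentration series. Membranes from Sf9 cells were exposed for 1 h, and displacement of radioligand was counted after filtration, using DMSO as baseline.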

SMILES | AC50
COc1ccc2cc(S(=O)(=O)N[C@H](CC(=O)N[C@H](Cc3ccc(CN4[C@H](C)CCC[C@@H]4C)cc3)C(=O)N(C)C(C)C)c3ccc4c(c3)OCO4)ccc2c1 | 5.22 µM (active)
CN(C)c1ccc(C(=C2C=CC(=[N+](C)C)C=C2)c2ccc(N(C)C)cc2)cc1 | 1.79 µM (active)
COc1cc(C(=O)NC2CCN(C)CC2)ccc1Nc1ncc2c(n1)N(C1CCCC1)CC(F)(F)C(=O)N2C | 6.01 µM (active)
Cc1occc1C(=O)Nc1ccc(C(=O)N2CCC(F)(F)/C(=C\C(=O)N3CCC(N4CCCCC4)CC3)c3ccccc32)cc1 | 1.03 µM (active)
CCN(Cc1cccnc1)C(=O)c1cccc(Cl)c1[C@]1(C)C(=O)N(Cc2ccc(OC)cc2OC)c2ccc(Cl)cc21 | 2.22 µM (active)
Cc1cc(F)ccc1-c1cc(N2CC[C@@H](O)[C@H]2CO)ncc1N(C)C(=O)C(C)(C)c1cc(C(F)(F)F)cc(C(F)(F)F)c1 | 5.39 µM (active)
CN(C)C(=O)C1(N2CCCCC2)CCN(CC[C@@]2(c3ccc(Cl)c(Cl)c3)CN(C(=O)c3ccccc3)CCO2)CC1 | 12.1 µM (active)
NCc1cccc(C2CCN(C(=O)c3ccc(C#Cc4ccccc4F)o3)CC2)c1 | 4.51 µM (active)
O=C1c2ccccc2C(=O)N1CCc1noc(-c2ccc(CN3CCCCCC3)s2)n1 | 1.08 µM (active)
CCN(CC)C(=O)c1cc(S(=O)(=O)Cc2ccccc2)c(N2CCC(c3ccccc3)CC2)cc1N(CC)CCN(C)C | 9.22 µM (active)
CCOC(=O)O[C@H](C)OC(=O)c1ccc2c(c1)cc(C(=O)NC1CCN(C(C)C)CC1)n2Cc1cc(-c2ccc(Cl)s2)on1 | 2.01 µM (active)
Clc1cc(Cl)c2c(c1)N=C1CCCCCN1C2 | 5.73 µM (active)
CCCCCCCCOC(=O)c1cc(O)c(O)c(O)c1 | 11.8 µM (active)
CC/C(=C(/CC)c1ccc(O)cc1)c1ccc(O)cc1 | 19.2 µM (active) and 25 µM (active) and 5.86 µM (active)
